Sampled rows, rich in hits. Any-hit rate of the full collection: about 4.3%.
ADAM17 inh: inhibitors of human ADAM17; inhibition, % at 6.95 µM; recombinant ADAM17, EDANS/DABCYL FRET peptide cleavage; AID 720648; 0.83% of 370,000 active;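 active = inhibition above the mean of compounds lying between control limits plus 3 SD, set per campaign, cut at about 8.5% in these data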;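 note: 0% = DMSO-only wells as the low control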
HGIII-sPLA2 inh: Blocks human group III sPLA2 activity; inhibition, % at 12.2 µM; 0.56% of 370,000 active; Q9NZ20; QFRET BODIPY PC-A2 liposome hydrolysis, fluorescence;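 active = inhibition above mean plus 3 SD of compounds lying within the high and low control bounds, cut at about 19% in these data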;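 note: 0% = median of test compound wells and 100% = no enzyme DMSO wells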
ADAM10 inh: inhibitors of human ADAM10 | O14672 | recombinant ADAM10, EDANS/DABCYL FRET peptide cleavage, 3 h | inhibition, % at 7 µM | 0.62% of 370,000 active | AID 720582;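 active = inhibition above a per-campaign cutoff equal to the mean of compounds falling between control-based bounds plus 3 SD, cut at about 20% in these data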;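 note: 0% = DMSO wells while the 100% control is not disclosed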
FAS-TE inh: blocks the thioesterase domain of human fatty acid synthase; P49327; recombinant FAS-TE, OMFH fluorogenic substrate, fluorescence endpoint; inhibition, % at 15 µM; 0.67% of 360,000 active; AID 602261;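 active = compounds whose normalised, plate-corrected inhibition of enzyme fluorescence in the single-dose primary screen is 50% or more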;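 note: 0% = DMSO with enzyme and 100% = substrate without enzyme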
NR3A LBD binder: NR3A (human) ligand-binding domain modulation. 2.5% of 340,000 active. NR3A LBD differential scanning fluorimetry, Tm shift; 0% = protein alone, 100% = glycine-bound protein. Tm shift relative to glycine control, % at 25 µM;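 active = melting temperature shift of at least 10% of the positive control shift, at one fixed dose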
sPLA2 confirm: human GIII-sPLA2 inhibition, confirmation; shares compounds with HGIII-sPLA2 inh; recombinant hGIII-sPLA2, BODIPY PC-A2 QFRET fluorescence; inhibition, % at 12.2 µM; 34% of 2,000 active; AID 743280;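 active = mean inhibition across triplicates above the hit cutoff set in the earlier primary screen, cut at about 19% in these data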;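 note: 0% = enzyme with DMSO and 100% = DMSO wells lacking enzyme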
535nm interf: optically interferes with 535nm fluorescence in sPLA2 counter-screen | shares compounds with HGIII-sPLA2 inh | BODIPY FL product fluorescence interference, QFRET | inhibition, % at 12.2 µM | 8.5% of 2,000 active;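 active = average inhibition above the solvent-only control mean plus 3 SD, cut at about 6% in these data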;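 note: 0% = DMSO with substrate plus product and 100% = DMSO with substrate alone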
BODIPY interf DR: interferes with 535nm fluorescence in dose response counter-screen | shares compounds with HGIII-sPLA2 inh | 240 tested, under 10 active | IC50, µM | BODIPY FL product fluorescence interference, cell-free | AID 743455;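 active = IC50 at or below 10 µM; inactive = IC50 above 10 µM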
* hit, by the source's call; . = no result shown.

SMILES	ADAM17 inh	HGIII-sPLA2 inh	ADAM10 inh	FAS-TE inh	NR3A LBD binder	sPLA2 confirm	535nm interf	others
O=C(C[N+]12CCC(CC1)C(OC(=O)c1ccccc1)C2)c1ccc([N+](=O)[O-])cc1 (stereo unspecified)	-6	22*	-1	-3	0	13	-21
CN(C)c1ccc(-[n+]2c(-c3ccccc3)cc(-c3ccccc3)cc2-c2ccccc2)cc1	-2	22*	-6	-3	-7	27*	-37
Nc1ccc(-c2ccc(N)cc2)cc1	3	19*	-1	-6	-2	17	-4
COC(=O)[C@@]1(O)c2c(oc3cccc(O)c3c2=O)C=C[C@H]1O	-2	2	-4	.	.	.	.
Clc1cccc(N2CCNCC2)c1Cl	-5	25*	-5	-9	0	9	-12
O=c1[nH]c(=S)n(C2CC2)c(O)c1/C=N/Nc1ccccc1	-4	22*	-12	-10	-10	16	-4
c1ccc2c3c([nH]c2c1)CNCC3	-7	24*	-8	-5	1	18	-7
C=CCn1c(O)c(C=NC2CCN(Cc3ccccc3)CC2)c(=O)[nH]c1=O	-4	10	-3	-4	0	.	.
CCOC(=O)[C@]12Cc3cc(OC)c(OC)cc3[C@H]1N(Cc1ccccc1)C(=O)c1ccccc12	0	1	12	12	-1	.	.
CCN1CCOC(c2ccccc2)C1 (stereo unspecified)	-1	-1	-1	-7	-1	.	.
CCC1([N+](=O)[O-])COP(N)(=O)OC1 (stereo unspecified)	0	12	-16	-7	0	.	.
c1ccc(Cc2cnc(N3CCNCC3)nc2)cc1	-7	25*	-15	.	.	-5	-7
CCOC(=O)[C@]12Cc3cc(OC)ccc3[C@H]1N(Cc1ccccc1)C(=O)c1cc(OC)ccc12	5	-2	10	25	.	.	.
O=C1CN=C(c2ccccc2F)c2cc(Cl)ccc2N1	-2	19*	-10	0	0	-2	-7
CCc1ccc(/C=C(/C#N)C(N)=S)cc1	-1	24*	3	-9	-6	29*	3	BODIPY interf DR=>122
Cc1cc(C(=O)N=Nc2c(O)n(C)c3ccccc23)c(C)o1	-8	23*	1	-6	2	1	-2
O=[N+]([O-])c1ccc(C(c2ccc([N+](=O)[O-])cc2)c2ccc([N+](=O)[O-])cc2)cc1	4	-3	14	47	-17	.	.
S=C(NCCc1ccccc1)N1Cc2ccccc2-n2nncc2C1	1	9	-6	11	.	.	.
C=CCN1CC[C@]23c4c5ccc(O)c4OC2C(=O)CC[C@@]3(O)[C@H]1C5 (stereo partly specified)	-1	-23	-5	.	.	.	.
Cc1c(N=Nc2c(O)n(C)c(=O)n(C)c2=O)c(=O)n(-c2ccccc2)n1C	-5	19*	8	-6	4	1	-4
C=CCCC(NC(=O)OCc1ccccc1)P(=O)(Oc1ccccc1)Oc1ccccc1 (stereo unspecified)	1	-2	5	.	.	.	.
CCC(=NCc1ccco1)c1c(O)n(C)c(=O)n(C)c1=O	-4	20*	-6	-4	-1	-1	-7
O=C1CC(c2ccccc2)CN1 (stereo unspecified)	-2	24*	2	-4	1	3	-3

Screens: PubChem, several laboratories
